Compounds without any hit were thinned out: in the full panel of roughly 83,000, 20% have a hit.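 Compound tested at a single concentration for 48 hours in 96-well plates; a percent growth value below 10 was scored as active.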 Values without a mark were called inactive. Activity calls are given as the source filed them.
The compounds below were run on SK-MEL-28 melanoma (assay: NCI-60 one-dose screen, 48 h (100 = growth as untreated, 0 = no growth, -100 = all killed)). Conditions: 10 µM unless noted.
Experimental: Growth inhibition of the SK-MEL-28 human tumor cell line is measured as a screen for anti-cancer activity. Cells are grown in 96 well plates and exposed to the test compound for 48 hours. Compounds are tested at a single concentration, which is 10^-5 M for most compounds. The reported endpoint is percent growth (GI% or GIPRCNT), where numbers from 0 - 100% represent growth inhibition, and numbers from -100% - 0 represent cell death. For example, a value of 40 represents 60% growth inhibition. A value of 0 means no net growth occurred over the course of the experiment. A value of -40 indicates 40% of cells at the beginning of the experiment died by the end of the experiment. A value of -100 means all cells are dead at the end of the experiment.
NCI-60 Human Tumor Cell Lines Screen was performed using the standard one-dose NCI protocol, which is described in more detail at https://dtp.cancer.gov/discovery_development/nci-60/default.htm.
Compounds with GIPRCNT values below 10 were considered active. Activity score was based on GIPRCNT using the following formula: […]
Score is 0 for GIPRCNT values of 100 or above, 50 for GIPRCNT values of 0, and 100 for GIPRCNT values of -100.
`N#Cc1c(-c2ccccc2)nc2c(c(-c3ccccc3)nn2-c2ccccc2)c1-c1ccc(N2CCOCC2)cc1` gave a growth of 107%.
Compound `C#CC#CC#CC#CC#CC#CC#CC#CC[C@H]1OC[C@@H](COC(=O)O[C@@H](C(=O)O[C@H]2C[C@@]3(O)[C@@H](OC(=O)c4ccccc4)[C@@H]4[C@]5(OC(C)=O)CO[C@@H]5C[C@H](O)[C@@]4(C)C(=O)[C@H](OC(C)=O)C(=C2C)C3(C)C)[C@@H](NC(=O)c2ccccc2)c2ccccc2)O1` has a growth of 62.8%.
In the case of `Cc1cccc(NC(=O)CSc2nc3ccc([N+](=O)[O-])cc3[nH]2)c1`, the growth is reported as 80.7%.
`CCCCCCCCn1ccc2cc(NC(=O)Cn3cc(CN4CCOCC4)nn3)ccc21` was tested, and the growth was 99.8%.
Work on `COc1ccc2cc(-c3cnc4nonc4n3)ccc2c1` yielded a growth of 86.3%.
`COC(=O)c1c2c(n3ccc(C)cc13)C(=O)c1ccccc1C2=O` was tested, and the growth was 99.4%.
Work on `CCOC(=O)c1cn2ncnc(Oc3ccc(NC(=O)NC4CC4)c(F)c3)c2c1C` yielded a growth of 108%.
`CCN(CC)c1ccc(/C=C\c2cc(C)c3cc(C)ccc3n2)cc1` showed a growth of 50.7%.
`Cn1cc(-c2nc(-c3c[nH]c4ccncc34)cs2)c2cc(Br)ccc21` was tested, and the growth was -91.3% (active).
Work on `C/C(=N\Nc1nc(C)cs1)c1cc2ccccc2o1` yielded a growth of 110%.
In the case of `COc1ccc2c(c1)c(-c1nonc1-c1cn(C)c3ccc(OC)cc13)cn2C`, the growth is reported as 60.8%.
`COc1cccc(OC)c1Oc1c(-c2nc3ccccc3s2)c(C)nn1-c1ccccc1` was tested, and the growth was 106%.
For `CCOC(=O)c1c(NC(=O)CSc2n[nH]c3nc4ccccc4n23)sc(CC)c1C`, the growth was 113%.
In the case of `COc1ccc(/C=C/C(=O)c2cc3c(N)c(C(=O)Nc4ccc(OC)cc4)sc3nc2C)cc1`, the growth is reported as 55.7%.
With `Cc1ncc(C(=O)Nc2ccc(CN3CCN(C)CC3)c(C(F)(F)F)c2)cc1C#Cc1cnc(N)c2cnccc12` the growth was -0.469% (active).
`COc1ccc(C2=C/C(=C\c3ccc(Cl)cc3)C(=O)N2/N=C/c2ccc(Cl)cc2)cc1` was tested, and the growth was 101%.
`COCCCOc1cc(C[C@@H](C[C@H](N)[C@@H](O)C[C@H](C(=O)NCC(C)(C)C(N)=O)C(C)C)C(C)C)ccc1OC` was tested, and the growth was 104%.
With `CCN(CC)CCCC(C)Nc1ccc2cc(OC)ccc2n1` (stereo not given) the growth was 108%.
In the case of `COc1cccc(/C=C/C(=O)c2cc3c(N)c(C(=O)Nc4ccccc4C)sc3nc2C)c1`, the growth is reported as 70.9%.
`O=C(O)CCCc1cnc2c3sccc3nc(SCc3c(Cl)cccc3Cl)n12` was tested, and the growth was 75.3%.
`OC(c1ccccc1)(c1ccccc1)c1ccccc1-c1ccccc1` gave a growth of 109%.
Work on `O=C(CCC(=O)c1nc2ncccc2[nH]1)NN1C(=O)CSC1c1ccc(Cl)cc1` (stereo not given) yielded a growth of 109%.
`Cc1c(N2CN3C[C@H](C)N4CN(c5c(C)n(C)n(-c6ccccc6)c5=O)CN5C[C@@H](C)N(C2)C3C54)c(=O)n(-c2ccccc2)n1C` (stereo not given in full) was tested, and the growth was 101%.
For `O=C(NCc1ccc2c(c1)OCO2)NCC1CCCC(CNC(=O)NCc2ccc3c(c2)OCO3)C1` (stereo not given), the growth was 114%.
With `O=C1OCC2=C1C(c1cccc(F)c1)c1cc3c(cc1N2CCO)OCO3` (stereo not given) the growth was 59.5%.
`Cc1nn(-c2ccccc2)c(/N=C/N(C)C)c1/C=C/C(=O)c1ccc(Cl)cc1` showed a growth of 89.6%.
For `CC1(C)OC(=O)C(=Cc2cccc(Br)c2)C(=O)O1`, the growth was 119%.
With `CC12CCC(/C(=C/NNc3ccc([N+](=O)[O-])cc3[N+](=O)[O-])C1=O)C2(C)C` (stereo not given) the growth was 83.5%.
`COc1ccc(C2CC(c3ccc4c(c3)OCO4)=Nc3c(N)ncnc3N2)cc1` (stereo not given) showed a growth of 112%.
Work on `Nc1nc(C(=O)N/N=C/c2ccc(N3CCOCC3)cc2)nn1-c1ccc(S(N)(=O)=O)cc1` yielded a growth of 117%.
In the case of `COCC[C@H]1CCC/C=C/[C@@H]2C[C@H](O)C[C@H]2[C@H](O)/C=C/C(=O)O1`, the growth is reported as 0.149% (active).
`Cc1[nH]c(C(=O)Nc2ccc(C(N)=O)cc2NC(C)C)c(Cl)c1Cl` gave a growth of 105%.
Work on `O=C(/C=C\c1ccco1)/C=C/c1ccco1` yielded a growth of 110%.
With `Fc1ccc2c(c1)c(-c1nc(-c3c[nH]c4ncccc34)cs1)cn2CCCN1CCOCC1` the growth was 75.4%.
Compound `O=C(/C=C/c1ccc(Br)cc1)c1ccc(-n2cc(CN3CCN(c4cc5c(cc4F)c(=O)c(C(=O)O)cn5C4CC4)CC3)nn2)cc1` has a growth of 107%.
With `COc1ccc(C(c2cc(OC)c(OC)c(OC)c2)N2CCN(Cc3ccccc3)CC2)cc1` (stereo not given) the growth was 78.3%.
`COc1cc(Nc2c3ccc(Cl)cc3nc3ccc(OC)cc23)c2ncccc2c1` showed a growth of 50%.
With `CCN1C(=S)N(CC)C2C1NC(=S)N2/N=C/C=C/c1ccccc1OC` (stereo not given) the growth was 54.5%.
For `CC1(C)O[C@H]2OC3CCC(=O)CC3(O)[C@H]2O1` (stereo not given in full), the growth was 120%.
Compound `CCCCCn1sc(=O)n(Cc2ccc(CNC(=O)OCc3ccc4c(Cl)cc(Cl)c(O)c4n3)cc2)c1=O` has a growth of 56%.
